Screens deposited in PubChem by several laboratories.
MCL1 BIM primary: MCL1-BIM-BH3 interaction inhibition (human); Q07820; GST-MCL1 / FITC-Bim-BH3 fluorescence polarization; inhibition, % at 10.9 µM; hit rate 0.68% among 320,000; AID 2057;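 active = inhibition above the mean inhibition of all tested compounds plus 3 SD, set per campaign, cut at about 40% in these data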;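 also: 0% = DMSO wells and 100% = unlabeled Bim-BH3 peptide control; higher means more loss of mP so more displacement of Bim peptide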
EBV gp42 inh: EBV gp42 inhibition; Q1HVG2; Fluorescence polarization binding assay, mP read-out; inhibition, % (tested at 21.74 µM); hit rate 0.42% among 220,000; in the data active = inhibition above about 50%
Target sequence (Q1HVG2 whole entry, looked up): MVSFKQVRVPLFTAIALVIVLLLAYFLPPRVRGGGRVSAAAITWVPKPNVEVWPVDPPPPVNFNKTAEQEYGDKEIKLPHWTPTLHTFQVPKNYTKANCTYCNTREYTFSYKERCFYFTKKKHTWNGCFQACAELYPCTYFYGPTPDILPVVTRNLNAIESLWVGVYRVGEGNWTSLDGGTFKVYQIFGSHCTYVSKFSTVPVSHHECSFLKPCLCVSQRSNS
eLon inh: E. coli protease La inhibition. P0A9M0. purified E. coli Lon protease, fluorescence polarization. inhibition, % at 7.94 µM. hit rate 0.42% among 360,000. AID 602123; in the data active = inhibition above about 13%, passing the limit was not always enough;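 also: 0% = enzyme with probe and DMSO and 100% = no enzyme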
MEX-5 binding: C. elegans MEX-5 TCR-2 RNA binding activity | Q9XUB2 | hit rate 0.38% among 300,000 | activity score (negative = inhibition of binding), % at 10 µM | MEX-5/FITC-TCR2 RNA binding, fluorescence polarization; active compounds read low;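 active = inhibition past about -25% in most replicates, and total fluorescence under double the plate's negative control median, limit read from the data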;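 also: 0% = DMSO and -100% = 5 µM competing unlabeled TCR2 RNA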
Bcl-xL primary: Bcl-xL (human) inhibition; Q07817; inhibition, % at 10.9 µM; GST-Bcl-xL / FITC-Bim BH3 peptide fluorescence polarization; hit rate 0.7% among 320,000;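 active = inhibition above the mean of all tested compounds plus 3 SD, cutoff set per campaign, cut at about 30% in these data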;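 also: 0% = DMSO wells and 100% = unlabeled Bim-BH3 peptide competitor; inhibitors lower millipolarization by displacing the labeled peptide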
Target sequence (Q07817 whole entry, looked up): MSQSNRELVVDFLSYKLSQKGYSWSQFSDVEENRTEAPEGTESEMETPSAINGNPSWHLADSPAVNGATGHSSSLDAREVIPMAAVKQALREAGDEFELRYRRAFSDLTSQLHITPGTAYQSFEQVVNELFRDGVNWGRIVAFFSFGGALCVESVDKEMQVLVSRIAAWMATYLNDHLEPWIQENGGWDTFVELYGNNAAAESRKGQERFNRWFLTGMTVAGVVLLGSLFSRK
GLD-1 RNA inh: GLD-1-TGE RNA interaction inhibition (C. elegans). purified GLD-1 + fluorescein TGE RNA, fluorescence polarization. inhibition, % at 5.96 µM. hit rate 0.44% among 320,000;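 active = percent inhibition above a per-plate cutoff, the plate mean of test compounds plus 3 SD, cut at about 30% in these data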;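 also: 0% = DMSO wells with GLD-1 and probe and 100% = wells lacking GLD-1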
GLD-1 TGE cf: confirmation of C. elegans GLD-1 TGE RNA binding inhibitors. shares compounds with GLD-1 RNA inh. GLD-1/FL-TGE RNA fluorescence polarization, biochemical. inhibition, % at 5.96 µM. hit rate 10% among 550;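 active = average inhibition across triplicates above the hit cutoff set in the primary screen, cut at about 32% in these data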;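 also: 0% = GLD-1 with RNA probe and DMSO and 100% = wells lacking GLD-1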
Starred values were filed as active, the others as inactive. An excerpt weighted towards active compounds, which were near 1.5% of everything screened.

For CC(C)/C=C/C(=O)N1CCC(N2CCC(C(=O)NCc3ccccn3)CC2)CC1 the results were MCL1 BIM primary 26.0, eLon inh 16.2, MEX-5 binding -4.2, Bcl-xL primary 28.0, GLD-1 RNA inh 34.9* and GLD-1 TGE cf 7.8.
CCOC(=O)c1cc2c(ccn2C)n1CC(=O)N1CCN(c2cccc(C(F)(F)F)c2)CC1 was read as MCL1 BIM primary 4.1, EBV gp42 inh 7.8, eLon inh 9.7, MEX-5 binding 0.5, Bcl-xL primary 2.0, GLD-1 RNA inh 39.9* and GLD-1 TGE cf 46.7*.
Screening CCN(CC)S(=O)(=O)c1ccc(NC(=O)CCNC(=O)c2ccccc2)cc1 returned eLon inh 2.3 and MEX-5 binding 1.7.
Screening COc1ccc(NC(=O)Cc2ccccc2)cn1 returned MCL1 BIM primary 40.4*, EBV gp42 inh 34.6, eLon inh 13.8, MEX-5 binding -11.5, Bcl-xL primary 37.5*, GLD-1 RNA inh 36.0* and GLD-1 TGE cf 35.5*.
For COc1ccc(OC)c(Nc2cc3ccccc3c(=O)[nH]2)c1 the results were MCL1 BIM primary -2.3, eLon inh -18.4, MEX-5 binding -8.2, Bcl-xL primary 7.3, GLD-1 RNA inh 42.4* and GLD-1 TGE cf 4.2.
`CC1(C)CC(=O)C=C(CN2C(=O)c3ccccc3C2=O)C1=O` gave MCL1 BIM primary 0.8, eLon inh -1.4, Bcl-xL primary 6.0 and GLD-1 RNA inh 5.9.
Screening Nc1n[nH]c2cc(=O)n(-c3ccc(Cl)cc3)nc12 returned MCL1 BIM primary 27.5, EBV gp42 inh 10.4, eLon inh 10.1, MEX-5 binding -18.2, Bcl-xL primary 26.3, GLD-1 RNA inh 34.5* and GLD-1 TGE cf 16.9.
Screening O=C(O)CCn1nc(-c2ccc(F)cc2)cc(Cc2ccccc2)c1=O returned MCL1 BIM primary -1.9, eLon inh -1.1, MEX-5 binding 1.0, Bcl-xL primary 2.9 and GLD-1 RNA inh -2.2.
For CCN1C(=O)N/C(=C/c2ccc(C)o2)C1=O the results were MCL1 BIM primary 28.3, EBV gp42 inh -10.5, eLon inh 4.8, MEX-5 binding -4.9, Bcl-xL primary 22.1, GLD-1 RNA inh 42.8* and GLD-1 TGE cf -9.9.
Screening Cc1cc(Cl)ccc1OCC(=O)N/N=C/c1ccncc1 returned MCL1 BIM primary 2.9, eLon inh 0.1, MEX-5 binding 0.4, Bcl-xL primary 5.8 and GLD-1 RNA inh -0.6.
C=CCN1CN(S(=O)(=O)c2cccc(Cl)c2)c2nc3ccccc3nc21 was read as MCL1 BIM primary 30.0, eLon inh -11.1, MEX-5 binding -9.9, Bcl-xL primary 34.4*, GLD-1 RNA inh 45.1* and GLD-1 TGE cf -0.3.
Screening CN1CCN(/N=C/c2ccc(-c3ccccc3)cc2)CC1 returned MCL1 BIM primary 5.4, EBV gp42 inh -17.6, eLon inh -1.5, MEX-5 binding 3.7, Bcl-xL primary 5.0 and GLD-1 RNA inh 5.3.
`CC(C)CCNC(=O)NC(=O)COc1ncnc2sccc12` gave MCL1 BIM primary 5.4, EBV gp42 inh -6.8, eLon inh -6.4, MEX-5 binding -4.4, Bcl-xL primary 5.4 and GLD-1 RNA inh 3.5.
Screening Cc1cccn2c(=O)c3cc(C#N)c(=N)n(CCCN4CCOCC4)c3nc12 returned MCL1 BIM primary 17.6, eLon inh -3.2, MEX-5 binding -5.0, Bcl-xL primary 13.1 and GLD-1 RNA inh 11.7.
`CCCCCCOc1ccc(C(=O)O)cc1C#N` gave MCL1 BIM primary 9.0, EBV gp42 inh 6.4, eLon inh -2.6, MEX-5 binding 1.2, Bcl-xL primary 3.2, GLD-1 RNA inh 40.3* and GLD-1 TGE cf -2.8.
`CCC(C)Nc1nc(OC(C(F)(F)F)C(F)(F)F)nc(OC(C(F)(F)F)C(F)(F)F)n1` (centres undefined) gave MCL1 BIM primary -0.7, EBV gp42 inh -13.0, eLon inh 1.7, MEX-5 binding 0.2, Bcl-xL primary -2.6, GLD-1 RNA inh 35.5* and GLD-1 TGE cf -1.6.
For CN1CCN(CP(=O)(N2CCOCC2)N2CCOCC2)CC1 the results were MCL1 BIM primary 5.1, EBV gp42 inh -19.7, eLon inh -2.8, MEX-5 binding -0.9, Bcl-xL primary 1.3, GLD-1 RNA inh 43.0* and GLD-1 TGE cf -0.3.
Screening CC(C)CCC1(CCNC(C)c2cccs2)CCOC(C)(C)C1 (centres undefined) returned MCL1 BIM primary 1.8, EBV gp42 inh -18.4, eLon inh -6.8, MEX-5 binding -1.3, Bcl-xL primary 3.9 and GLD-1 RNA inh -1.6.
For Cc1noc(C)c1S(=O)(=O)N(CC(=O)NCCc1ccccc1)c1ccc(C(C)C)cc1 the results were MCL1 BIM primary 0.6, eLon inh -1.6, MEX-5 binding -2.2, Bcl-xL primary 4.9, GLD-1 RNA inh 48.0* and GLD-1 TGE cf 0.6.
`COc1ccc(NC(=O)c2ccc(OC)c(S(=O)(=O)N3CCCCC3C)c2)cn1` (centres undefined) gave MCL1 BIM primary 48.3*, eLon inh 8.3, Bcl-xL primary 51.0*, GLD-1 RNA inh 33.4* and GLD-1 TGE cf 27.5.
`O=C(Nc1ccccc1N1CCOCC1)c1ccc2c(c1)OCCO2` gave MCL1 BIM primary -6.0, eLon inh -1.6, MEX-5 binding -1.0, Bcl-xL primary 0.9 and GLD-1 RNA inh -0.8.
O=C(N/N=C/c1cccnc1)c1ccc(O)cc1 was read as MCL1 BIM primary -1.7, eLon inh -8.0, MEX-5 binding -3.2, Bcl-xL primary 3.8 and GLD-1 RNA inh 2.8.
`CCOC(=O)N1CCC(NC(=O)CCN2C(=O)C3C4C=CC(C4)C3C2=O)CC1` (centres undefined) gave MCL1 BIM primary -0.5, EBV gp42 inh -10.6, eLon inh 3.8, Bcl-xL primary 4.8 and GLD-1 RNA inh 4.2.
For O=C(Nc1ccccc1)Nc1ccc(Cl)nc1Cl the results were MCL1 BIM primary 2.2, eLon inh -2.1, MEX-5 binding 0.7, Bcl-xL primary -3.2, GLD-1 RNA inh 35.6* and GLD-1 TGE cf -3.7.
For CS(=O)(=O)Nc1ccc(C(=O)NCCSCc2c(F)cccc2Cl)cc1 the results were MCL1 BIM primary -2.0, EBV gp42 inh -8.5, eLon inh -3.8, MEX-5 binding 1.7, Bcl-xL primary 2.2, GLD-1 RNA inh 37.1* and GLD-1 TGE cf -2.6.
For O=C(O)c1ccc(N2CCS(=O)(=O)CC2)cc1 the results were MCL1 BIM primary 0.4, EBV gp42 inh -2.0, eLon inh 2.3, MEX-5 binding 3.1, Bcl-xL primary 2.4 and GLD-1 RNA inh -3.5.
COc1ccc(OC)c(S(=O)(=O)Nc2ccc(F)cc2)c1 was read as MCL1 BIM primary 0.4, EBV gp42 inh -17.4, eLon inh -5.7, MEX-5 binding 2.1, Bcl-xL primary 5.1 and GLD-1 RNA inh 6.0.
O=C1CCC/C(=N/NC(=O)c2ccc(CN3c4cccc5cccc(c45)S3(=O)=O)cc2)C1 was read as MCL1 BIM primary 8.3, EBV gp42 inh 0.2, eLon inh -2.1, MEX-5 binding -1.0, Bcl-xL primary 10.9, GLD-1 RNA inh 40.3* and GLD-1 TGE cf 2.0.
